In the library only some 2.2% were active in any assay of this set; here they are far more common.
aSyn rescue: rescues yeast growth from alpha-synuclein toxicity | Potency, µM (doses to about 46.1 µM), for the others: at the highest dose growth rescue (activation), hits mostly activators | Yeast expressing alpha-synuclein, growth rescue, BacTiter-Glo, 24 h | 370,000 compounds, 0.14% hits | AID 652106; also: % of control where 0% means no effect; nearly all actives have a fitted effect of over 65% in size
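Screening used galactose-induced yeast with toxic alpha-synuclein levels, exposed to compound for 24 hr at 30 deg C. Cell growth, read with BacTiter-Glo luminescence, gave the measured signal.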
FUS suppressor: FUS proteinopathy suppression in yeast. S. cerevisiae FUS-expressing, growth rescue, OD600, 24 h. 390,000 compounds, 0.24% hits. Potency, µM (top dose mostly 76.6 µM), actives largely listed as activators;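 also: plate controls were DMSO vehicle for no effect and reference control for full effect; nearly all actives have a fitted effect of over 55% in size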
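Cultures pregrown in 2.5% raffinose medium are shifted to minimal medium containing 2% galactose to express toxic FUS. Compounds are tested at several concentrations. After 24hr at 30C, growth is quantified at 600 nm absorbance.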
TDP-43 yeast inh: TDP-43 toxicity inhibition in yeast. TDP-43 expressing yeast growth rescue, BacTiter-Glo, 24 h. Potency, µM (doses to about 46.1 µM), inactives show at the highest dose growth rescue (activation), most hits filed as activators. 410,000 compounds, 1.8% hits; also: % of control where 0% means no effect; nearly all actives have a fitted effect of over 50% in size
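Cell-based yeast growth screen: TDP-43 expression induced in galactose, inoculum OD600=0.02 after raffinose pregrowth to mid-log. Read-out BacTiter-Glo luminescence at 24 hr, 30 deg C; inhibition of toxicity seen as signal increase.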
Mito fusion act: mitochondrial division inhibition or fusion activation. 320,000 compounds, 0.23% hits. AID 485298. S. cerevisiae fusion-defective mutant growth rescue, CellTiterGlo 48 h. Potency, µM (series often up to 46.1 µM), for the others: top-dose growth rescue (activation), actives largely listed as activators; also: % of control where 0% means no effect; nearly all actives have a fitted effect of over 45% in size
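S. cerevisiae fusion-defective temperature-sensitive mutants (e.g. fzo1-1, mgm1-5) grown 48 h at 37C in YPEG (ethanol/glycerol non-fermentable) medium with 23 nl compound per well; growth rescue read as CellTiterGlo luminescence.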
Abeta rescue: restores growth of yeast expressing A-beta42 peptide; Potency, µM (series often up to 46.1 µM), hits mostly activators; 410,000 compounds, 0.063% hits; AID 1347071; yeast expressing A-beta42, growth rescue, OD600, 48 h; response scale: 0% DMSO, 100% iron-clioquinol control; also: nearly all actives have a fitted effect of over 55% in size
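Yeast A-beta toxicity model in growth medium with pinned compounds, 48 h at 30 C; growth read as absorbance at 600 nm. Normalized to FeCl3/clioquinol equimolar mix (positive) and DMSO (negative).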
* hit, by the source's call; i = inactive; ? = inconclusive; . = no result shown; [ ] = remark or other dose. Calls follow the shape of the dose curve; as a rule, active = well fitted curve in the direction sought with a large enough effect; inconclusive = small, poorly fitted or top-dose-only effect, or another doubt; inactive = no such curve, though single readings can be large; an effect the other way counts as inactive or inconclusive. Potency is read from the fitted curve at half-maximal effect.

SMILES	aSyn rescue	FUS suppressor	TDP-43 yeast inh	Mito fusion act	Abeta rescue
C=CCNc1ccc(C(=O)O)cc1	11%	i	14µM*	11%	i
Cc1ccccc1OCCn1c(CCNC(=O)C2CCCCC2)nc2ccccc21	2%	i	15%	.	i
N#Cc1c(NCc2ccccc2)ccnc1Cl	15%	i	14µM*	.	i
O=C(COC(=O)c1ccccc1O)NCC1COc2ccccc2O1 (stereo not drawn)	11%	.	16%	9%	i
Cc1cc(C)c2c(c1)-c1cc(C)nn1C(c1ccc3c(c1)OCO3)N2 (stereo not drawn)	11%	i	18µM*	-4%	i
COc1ccc(CC(=O)Nc2ccc(F)c(S(=O)(=O)N3CCOCC3)c2)cc1	0%	i	5%	.	i
c1ccc2nc3c(nc2c1)[nH]c1ccccc13	7%	i	7.1µM*	5%	i
COc1cccc(CNC(=O)C(C)n2c(=O)cc(-c3ccccc3)c3c(C)nn(C)c32)c1 (stereo not drawn)	.	i	22µM*	.	i
COc1ccc(C2C(C#N)=C(N)N(c3ccccc3)C3=C2C(=O)CCC3)cc1Cn1cc([N+](=O)[O-])cn1 (stereo not drawn)	-10%	25µM*	-12%	-1%	i
COc1cc2c(cc1OC)C(c1ccco1)CC(=O)N2 (stereo not drawn)	2%	i	24%	1%	i
COc1ccc(OC)c(NS(=O)(=O)c2ccc(Br)s2)c1	.	i	22µM*	-25%	i
CCOC(=O)c1c(-c2ccc(C)o2)csc1NC(=O)CN1CCOCC1	25%	i	?	-2%	i
COc1ccc(S(=O)(=O)N2CCCCC2)cc1NC(=O)c1cccc(S(=O)(=O)N2CCOCC2)c1	0%	.	-6%	.	i
COc1ccc(-c2csc(NC(=O)Cc3ccccc3F)n2)c(OC)c1	-7%	i	13µM*	2%	i
Cc1ccc(Cn2c(CNC(=O)c3ccccc3Br)nc3cccnc32)cc1	.	i	11µM*	.	i
CCOC(=O)c1ccc(N2C(=O)c3n[nH]c(-c4cccs4)c3C2c2cccc(OC)c2)cc1 (stereo not drawn)	.	?	4%	.	i
O=C(CSCC(=O)N1CCCCC1)Nc1nc(-c2cccs2)cs1	-1%	i	32µM*	-6%	i
COc1ccccc1NC(=O)C1=C(C)Nc2nc(SC)nn2C1c1ccccc1Cl (stereo not drawn)	.	i	11%	.	i
CCCCN(C)c1ncnc2c1cnn2-c1cccc(Cl)c1	.	i	13µM*	.	i
O=C1CC(c2ccc(Br)cc2)c2c(ccc3ccccc23)N1 (stereo not drawn)	.	i	35µM*	.	i
CC(C)(C)c1ccc(N2C(=O)Cc3c2nc(N)c(C#N)c3N)cc1	.	?	-3%	13%	i
COc1cccc(NC(=O)CSc2nc(C)c(Cc3ccccc3)c(=O)[nH]2)c1	.	i	?	.	i
O=c1oc2cc(O)ccc2c2c1CCCC2	14%	i	13µM*	6%	i
COc1ccc(OC)c(NC(=O)CSc2c3c(nc4cc(Cl)ccc24)CCCC3)c1	.	i	20µM*	.	i
COc1ccccc1NC(=O)CCSc1nnc(-c2ccco2)o1	-3%	i	-5%	0%	i
SMILES	aSyn rescue	FUS suppressor	TDP-43 yeast inh	Mito fusion act	Abeta rescue
COc1cc(-c2nc(S(=O)(=O)c3ccc(Br)cc3)c(N3CCOCC3)o2)cc(OC)c1OC	.	i	9%	.	i
Cc1ccc(S(=O)(=O)N(C)C[C@@H]2OCCCC[C@@H](C)Oc3ccc(NS(=O)(=O)c4c(C)noc4C)cc3C(=O)N([C@H](C)CO)C[C@@H]2C)cc1	3%	16µM*	11%	.	i
COc1nc(-c2ccccc2)ccc1-c1noc(-c2cccnc2)n1	5%	i	-11%	15%	i
COc1ccccc1OCC(=O)NCCS(=O)(=O)N1CCN(c2ccccc2OC)CC1	.	i	20%	.	i
Cc1ccccc1NC(=S)NCCSc1ccc(Cl)cc1	1%	i	18µM*	2%	i
CCOC(=O)C1CCN(S(=O)(=O)c2cc(-c3onc(C)c3C)ccc2OC)CC1	.	?	25µM*	.	i
O=C(NCCc1cccc(Cl)c1)c1ccc2c(c1)OCO2	-2%	i	?	8%	i
O=C(Nc1ccc(Cl)c(Cl)c1)N1CCCCCC1	0%	i	8%	2%	i
Cc1cc(C(=O)NCc2ccc3c(c2)OCO3)ccc1[N+](=O)[O-]	-10%	i	18µM*	23%	?
CCOc1ccc(CCNC(=O)Cn2c(C)c3cnn(-c4ccccc4)c(=O)c3c2C)cc1	.	i	4%	.	i
O=C(NCCc1csc(-c2cccc(F)c2)n1)c1ccccc1C(F)(F)F	.	i	18µM*	.	i
COc1ccc(/C=C2/C=Cc3ccccc32)cc1	1%	.	.	.	.
C[C@H](CO)N1C[C@H](C)[C@@H](CN(C)Cc2ccc(-c3ccccc3)cc2)Oc2c(NS(=O)(=O)c3ccccc3)cccc2C1=O	17%	22µM*	11%	.	i
OC[C@@H]1CN(Cc2ccc(Cl)cc2)C[C@H](n2cnc3c(N4CCN(c5ccccc5)CC4)ncnc32)O1	?	?	32µM*	.	i
Cc1nc(C)c(-c2ccc(SCC(=O)Nc3ccccc3)nn2)s1	1%	i	9%	-1%	i
N#Cc1cn(-c2ccccc2)nc1-c1ccco1	.	i	8.9µM*	4%	i
CCCCC(=O)Nc1ncc([N+](=O)[O-])s1	0%	i	16µM*	3%	i
O=C(CSc1ncc2c(n1)-c1cc(Cl)ccc1N(Cc1ccccc1)S2(=O)=O)NCCc1ccccc1	.	i	12%	.	i
CC(=O)N(O)c1ccc(/C=C2\C=Cc3ccccc32)cc1	-22%	.	.	.	.
CCN(c1cccc(C)c1)C(CNS(=O)(=O)c1ccccc1)c1ccccc1 (stereo not drawn)	.	i	23%	.	i
Cc1ccc2c(C(=O)CNc3nccs3)c[nH]c2c1	-3%	.	.	.	.
C=CCN1[C@@H](C)COc2cc(F)ccc2S1(=O)=O	.	i	.	.	.
CCN(CC)C(=O)CSc1nc2ccc(NC(=O)CSc3nccn3C)cc2s1	2%	i	-7%	-3%	i
O=C(O)CSc1nc2ccccc2nc1N1CCCCC1	.	i	20µM*	.	i
Cc1ccccc1OCC(=O)N/N=C/c1cc2ccccc2nc1Cl	-6%	i	0%	-3%	i
COc1ccc2nc3oc(C(=O)N4CCN(c5cc(C)ccc5C)CC4)cc3cc2c1	.	i	-5%	.	i
NC(Cc1ccc(C(F)(F)F)cc1)c1csc(NC(=O)NCCc2ccccc2)n1 (stereo not drawn)	-37%	22µM*	0%	.	i
N/C(=N\OC(=O)CCC1CCCCC1)c1cccnc1	-1%	i	13µM*	-11%	i

From PubChem BioAssay
